Source: PubChem BioAssay
Six1-Eya2 inh: Six1/Eya2 interaction inhibition; Q15475+O00167; AlphaScreen GST-Six1/His-Eya2 binding, biochemical; active compounds read low; activity change, % (test concentration not listed); 360,000 tested, 0.56% active; AID 651725; in the data active means activity change below about -65%; inconclusive means mostly about -30% to -63%; further: on the % scale 0 is the no-effect control and ±100 the full control effect
Target sequence (O00167 whole entry, looked up): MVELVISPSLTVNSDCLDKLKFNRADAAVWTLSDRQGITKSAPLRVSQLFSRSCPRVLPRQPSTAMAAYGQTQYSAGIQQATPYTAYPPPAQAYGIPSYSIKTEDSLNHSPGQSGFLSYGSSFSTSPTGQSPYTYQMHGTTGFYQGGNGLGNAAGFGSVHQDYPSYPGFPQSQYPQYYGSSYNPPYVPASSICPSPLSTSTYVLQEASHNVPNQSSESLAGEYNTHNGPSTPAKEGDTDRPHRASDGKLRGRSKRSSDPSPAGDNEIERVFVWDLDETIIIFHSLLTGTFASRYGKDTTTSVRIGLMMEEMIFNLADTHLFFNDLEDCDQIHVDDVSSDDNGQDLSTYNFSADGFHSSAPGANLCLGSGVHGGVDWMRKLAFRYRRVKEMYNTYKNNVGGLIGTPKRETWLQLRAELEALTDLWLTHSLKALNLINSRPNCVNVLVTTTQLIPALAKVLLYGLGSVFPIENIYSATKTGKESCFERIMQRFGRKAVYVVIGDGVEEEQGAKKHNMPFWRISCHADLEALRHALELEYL
Target sequence (Q15475 whole entry, looked up): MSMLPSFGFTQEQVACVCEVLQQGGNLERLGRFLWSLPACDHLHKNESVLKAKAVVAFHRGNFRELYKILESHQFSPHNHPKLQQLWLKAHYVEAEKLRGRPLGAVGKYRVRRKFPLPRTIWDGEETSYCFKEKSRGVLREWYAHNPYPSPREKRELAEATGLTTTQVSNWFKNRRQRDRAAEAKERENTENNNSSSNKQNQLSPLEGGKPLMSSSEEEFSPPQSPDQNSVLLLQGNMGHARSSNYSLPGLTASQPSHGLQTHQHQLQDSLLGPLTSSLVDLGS
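Homogeneous AlphaScreen proximity assay pairing GST-Six1 with His-tagged Eya2 (added as 5X mix: 250 nM and 500 nM) in 50 mM Tris pH 8.0, 300 mM NaCl, 1 mM TCEP. Glutathione donor and nickel acceptor beads; 1 h, 37 °C, dark.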
JMJD2A Tudor inh: blocks the human JMJD2A Tudor domain | Potency, µM (doses to about 114 µM), without a hit: top-dose activity change, negative = inhibition, most hits filed as inhibitors | AlphaScreen JMJD2A-Tudor / H3K4me3 peptide binding | 390,000 tested, 4.4% active; further: potency means the concentration at half of the fitted maximal effect; on the % scale 0 is the no-effect control and ±100 the full control effect; nearly all actives have a fitted effect of over 50% in size
HP1b chromo inh: blocks HP1-beta chromodomain binding to methylated histone tails; P83916; AlphaScreen HP1-beta / biotin-H3K9me3 peptide binding; Potency, µM (titrated, usually from 114 µM), without a hit: top-dose activity change, negative = inhibition, actives largely listed as inhibitors; 390,000 tested, 0.56% active; AID 540317; further: potency means the concentration at half of the fitted maximal effect; nearly all actives have a fitted effect of over 70% in size
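Compound inhibition of the preformed complex between 50 nM HP1-beta and 50 nM biotinylated H3K9me3 peptide was read by AlphaScreen. Buffer was PBS pH 7.4 with 0.01% Tween-20. Incubations ran 30 min at room temperature, with 10 ug/mL donor/acceptor beads.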
G9a block: G9a (human) methyltransferase inhibition; Q96KQ7; G9a H3K9 monomethylation, AlphaScreen, 2 h; Potency, µM (top dose mostly 102 µM), inactives show at the highest dose activity, negative = inhibition, hits mostly inhibitors; 350,000 tested, 8.8% active; further: potency means the concentration at half of the fitted maximal effect; on the % scale 0 is the no-effect control and ±100 the full control effect; nearly all actives have a fitted effect of over 75% in size
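Compounds were preincubated with 20 nM G9a for 15 min, after which biotinylated H3K9 peptide (500 nM) and SAM (20 uM) started a 2 h room-temperature reaction. Monomethylated product was quantified by antibody-based AlphaScreen chemiluminescence.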
BAZ2B inh: blocks human BAZ2B; AlphaScreen BAZ2B-H3K14Ac peptide displacement; Q9UIF8; Potency, µM (highest dose often 114 µM), for inactives: at the highest dose activity change, negative = inhibition, most hits filed as inhibitors; 360,000 tested, 4.4% active; further: potency means the concentration at half of the fitted maximal effect; on the % scale 0 is the no-effect control and ±100 the full control effect; nearly all actives have a fitted effect of over 60% in size
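Protein-peptide AlphaScreen: BAZ2B 50 nM, b-H3K14Ac 50 nM, 1x PBS pH 7.4 + 0.01% Tween-20. Preincubation 30 min RT; cpd 30 min RT (top 110 uM); beads 20 min RT, light-protected.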
CtBP-E1A blk: blocks the CtBP interaction with E1A; AlphaScreen GST-E1A/His-CtBP binding, 1536-well; active compounds read low; activity change, % (no concentration beside the values); 340,000 tested, 0.49% active; AID 651724; in the data active means activity change below about -65%; inconclusive means mostly about -30% to -63%; further: on the % scale 0 is the no-effect control and ±100 the full control effect
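Steps: dispense buffer (Tris pH 8.0, NaCl 300 mM, TCEP 1 mM, BSA, Tween 20); add 5X protein mix (GST-E1A, His-CtBP, 125 nM each); pin 23 nL compound; 2 h at 37 °C, dark; add 5X beads (50 ug/mL); 1 h; read.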
* marks the source's active call; other numbers are inactive results; [ ] = remark or other dose. Compounds with a hit are over-represented: about 10% of the library has one in this group of screens. Unless noted, the call rests on the fitted dose curve; in most records, active means well fitted inhibition curve with a large enough effect; inconclusive means small, poorly fitted or top-dose-only effect; inactive means no such curve, though single readings can be large or run the other way.

How did Cc1ccc2c(c1)NC(=O)C(CC(=O)NCc1ccc(F)cc1)O2 (centres undefined) do in these assays?
Six1-Eya2 inh: 8; JMJD2A Tudor inh: -2%; HP1b chromo inh: 31%; G9a block: 50µM*; BAZ2B inh: -25%; CtBP-E1A blk: -15

Results for CCC1CCCCN1Cc1ccc(OC)c(C)c1C (centres undefined) ?
Six1-Eya2 inh: 0; JMJD2A Tudor inh: -13%; HP1b chromo inh: 28%; G9a block: 25µM*; BAZ2B inh: inconclusive; CtBP-E1A blk: -3

Results for CCN(CC)CCOC(=O)c1ccc(N/C=C(/C#N)c2nc(-c3cc4ccccc4oc3=O)cs2)cc1 ?
Six1-Eya2 inh: 0; JMJD2A Tudor inh: inconclusive; HP1b chromo inh: 18µM*; G9a block: 1.6µM*; BAZ2B inh: -2%; CtBP-E1A blk: 2

Results for Brc1ccccc1C1=Nn2c(nnc2-c2ccccc2)SC1 ?
Six1-Eya2 inh: -9; JMJD2A Tudor inh: -24%; HP1b chromo inh: -26%; G9a block: 32µM*; BAZ2B inh: -5%; CtBP-E1A blk: -5

How did O=C(COC(=O)c1ccc2ccccc2n1)Nc1ncc(C(F)(F)F)cc1Cl do in these assays?
Six1-Eya2 inh: -3; JMJD2A Tudor inh: -10%; HP1b chromo inh: 30%; G9a block: 45µM*; BAZ2B inh: -1%; CtBP-E1A blk: -1

What do the screens show for `COc1ccc(-c2nnc(SCC(=O)Nc3cc(OC)ccc3OC)nc2-c2ccc(OC)cc2)cc1`?
JMJD2A Tudor inh: inconclusive; HP1b chromo inh: 4%; G9a block: -36%[59 µM]; BAZ2B inh: 7.9µM*

What do the screens show for `CCN(CC)S(=O)(=O)c1ccc2c(c1)N(CC(=O)N1CCN(c3cccc(C)c3C)CC1)C(=O)CO2`?
JMJD2A Tudor inh: -24%; HP1b chromo inh: 30%; G9a block: -1%[59 µM]; BAZ2B inh: -1%

Results for Cn1cc(Br)c(C(=O)NC(=S)Nc2ccc(S(N)(=O)=O)cc2)n1 ?
Six1-Eya2 inh: 6; JMJD2A Tudor inh: -7%[11.4 µM]; HP1b chromo inh: -2%; G9a block: 45µM*; BAZ2B inh: -14%

What do the screens show for `Cc1nc2ccc(N=NC3=C(O)CC(C)(C)CC3=O)cc2s1`?
Six1-Eya2 inh: -1; JMJD2A Tudor inh: inconclusive; HP1b chromo inh: -15%; G9a block: inconclusive; BAZ2B inh: inconclusive; CtBP-E1A blk: -10

What do the screens show for `CC(=C\c1ccco1)/C=C1/SC(=S)N(CC(=O)O)C1=O`?
Six1-Eya2 inh: -10; JMJD2A Tudor inh: -28%; HP1b chromo inh: -1%; G9a block: 40µM*; BAZ2B inh: 50µM*; CtBP-E1A blk: -2

What do the screens show for `COCc1cc(C)n(CC(=O)Nc2ccc3c(c2)OCO3)c(=O)c1C#N`?
Six1-Eya2 inh: 18; JMJD2A Tudor inh: -1%; HP1b chromo inh: 57%; G9a block: 2%; BAZ2B inh: -20%; CtBP-E1A blk: 3

Results for Fc1ccc(Cl)cc1/C=N/n1cnnc1SCc1ccccc1 ?
Six1-Eya2 inh: 0; JMJD2A Tudor inh: -21%; HP1b chromo inh: 9%; G9a block: -28%; BAZ2B inh: -31%; CtBP-E1A blk: -4

Results for CC/C(=N\NC(=O)c1ccc(CN(C)S(=O)(=O)c2ccc(C)cc2)cc1)c1ccc(OC(F)F)cc1 ?
Six1-Eya2 inh: 10; JMJD2A Tudor inh: -26%; HP1b chromo inh: 24%; G9a block: 2%[59 µM]; BAZ2B inh: -5%; CtBP-E1A blk: 20

Results for CCOC(=O)C1=C(CSc2nc(-c3ccccc3)ccc2C#N)OC(N)=C(C#N)C1c1cccnc1 (centres undefined) ?
Six1-Eya2 inh: -18; JMJD2A Tudor inh: -19%; HP1b chromo inh: 33%; G9a block: 40µM*; BAZ2B inh: 1%; CtBP-E1A blk: -17

Results for CCOC(=O)c1c(C)[nH]c(C)c1S(=O)(=O)N1CCN(c2ccc(F)cc2)CC1 ?
Six1-Eya2 inh: -3; JMJD2A Tudor inh: 4%; HP1b chromo inh: 41%; BAZ2B inh: 71µM*

How did Cc1ccc(S(=O)(=O)N2CCCCC2)cc1NC(=O)CCCOc1ccccc1 do in these assays?
Six1-Eya2 inh: -12; JMJD2A Tudor inh: -8%; HP1b chromo inh: 18%; G9a block: inconclusive; BAZ2B inh: 8%; CtBP-E1A blk: -1

How did C=CCNc1nnc(Cc2ccc(C(C)C)cc2)c(=O)[nH]1 do in these assays?
Six1-Eya2 inh: -18; JMJD2A Tudor inh: 56µM*; HP1b chromo inh: -8%; G9a block: -8%; BAZ2B inh: inconclusive; CtBP-E1A blk: -22

How did O[C@@H]1CN(C2CCCCC2)CC[C@H]1N1CCN(CCc2ccccc2)CC1 do in these assays?
Six1-Eya2 inh: -6; JMJD2A Tudor inh: -12%; HP1b chromo inh: 9%; BAZ2B inh: 0%; CtBP-E1A blk: -24

What do the screens show for `CCCc1cc(=O)[nH]c(SCC(=O)Nc2sc3c(c2C(N)=O)CCCC3)n1`?
Six1-Eya2 inh: -9; JMJD2A Tudor inh: -22%; HP1b chromo inh: 16%; CtBP-E1A blk: -2

Results for O=C(c1ccccc1)N1N=C(c2ccc(F)cc2)CC1(O)C(F)(F)F (centres undefined) ?
Six1-Eya2 inh: 0; JMJD2A Tudor inh: 9%; HP1b chromo inh: 66%; G9a block: inconclusive; BAZ2B inh: 2%

What do the screens show for `O=C(NC1CCCCC1)c1ccc(-c2ccccc2[N+](=O)[O-])o1`?
Six1-Eya2 inh: -9; JMJD2A Tudor inh: inconclusive; HP1b chromo inh: -5%; G9a block: inconclusive; BAZ2B inh: inconclusive; CtBP-E1A blk: -17

Results for Cc1ccc(-c2[nH][nH]c(=O)c(=O)c2N=Nc2ccccc2)cc1 ?
Six1-Eya2 inh: 4; JMJD2A Tudor inh: -14%[11.4 µM]; HP1b chromo inh: inconclusive; G9a block: 45µM*; BAZ2B inh: -30%; CtBP-E1A blk: 7

What do the screens show for `CCOc1ccc(NC(=O)CCS(=O)(=O)c2ccc3c(c2)n(C)c(=O)c(=O)n3C)cc1`?
JMJD2A Tudor inh: -19%; HP1b chromo inh: 24%; G9a block: 12%[59 µM]; BAZ2B inh: 3%

Results for CC(=O)Cn1cnc2c(sc3nc(C)cc(C)c32)c1=O ?
Six1-Eya2 inh: -22; JMJD2A Tudor inh: -13%; HP1b chromo inh: 25%; G9a block: 2%; BAZ2B inh: -15%; CtBP-E1A blk: 2

How did Cn1c(=O)c(C(=O)COC(=O)c2cc(-c3ccco3)nc3ccccc23)c(N)n(Cc2ccccc2)c1=O do in these assays?
G9a block: 8.9µM*; BAZ2B inh: 45µM*

Results for COc1ccc(C(=O)Nc2c(O)ccc3ccccc23)cc1OC ?
Six1-Eya2 inh: -8; JMJD2A Tudor inh: -21%; HP1b chromo inh: 13%; CtBP-E1A blk: -2
